Laboratory results from PubChem BioAssay (NCATS).
Results filed as inconclusive are left out. Activity calls are given as the source filed them. Unless noted, the call rests on the fitted dose curve; in most records, active means well fitted inhibition curve with a large enough effect; inconclusive means small, poorly fitted or top-dose-only effect; inactive means flat fitted curve, though single readings scatter.

Key:
[1] = qHTS drug screen for cell cycle checkpoint inhibitors in PARPi-resistant BRCA-mutant ovarian cancer cell lines. (AID 1963452; calls by dose curve); details: PEO1/OlaR viability, CellTiter-Glo luminescence, 96 h, stronger effect = lower value
Procedure, shortened: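 PEO1, PEO4 and PEO1/OlaR ovarian cancer cells, 600 per well, exposed 96 h at 37C to a dilution series. Viability read by CellTiter-Glo luminescence, normalized to DMSO and empty wells; activity summarized as Z-AUC.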

[2] = qHTS profiling for inhibitors of Plasmodium falciparum proliferation (AID 504749); further: nearly all actives have a fitted effect of over 60% in size; further: potency means the concentration at half of the fitted maximal effect;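 on activity, negative = inhibition: 0% = DMSO vehicle and full inhibition = artemisinin control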; details: P. falciparum in erythrocytes, SYBR Green DNA, 72 h
Procedure, shortened: (§1)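 In a 72 h erythrocytic culture (37 C, humidified, 5% CO2) at 2.5% hematocrit and 0.3% starting parasitemia, compounds were tested; SYBR Green I in detergent lysis buffer stained parasite DNA overnight.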

[3] = tested on: 3D7; assay: as above; details: P. falciparum in erythrocytes, SYBR Green DNA, 72 h; series mostly up to 28.7 µM
Procedure, shortened: as §1

[4] = tested on: 7G8; assay: as above; details: P. falciparum in erythrocytes, SYBR Green DNA, 72 h; series mostly up to 28.7 µM
Procedure, shortened: as §1

[5] = tested on: AA1029; assay: as above; details: P. falciparum in erythrocytes, SYBR Green DNA, 72 h; series mostly up to 28.7 µM
Procedure, shortened: as §1

[6] = tested on: AS120; assay: as above; details: P. falciparum in erythrocytes, SYBR Green DNA, 72 h; series mostly up to 28.7 µM
Procedure, shortened: as §1

[7] = tested on: ATS189; assay: as above; details: P. falciparum in erythrocytes, SYBR Green DNA, 72 h; series mostly up to 28.7 µM
Procedure, shortened: as §1

[8] = tested on: ATS95; assay: as above; details: P. falciparum in erythrocytes, SYBR Green DNA, 72 h; series mostly up to 28.7 µM
Procedure, shortened: as §1

[9] = tested on: C2A; assay: as above; details: P. falciparum in erythrocytes, SYBR Green DNA, 72 h; series mostly up to 28.7 µM
Procedure, shortened: as §1

[10] = tested on: CP185; assay: as above; details: P. falciparum in erythrocytes, SYBR Green DNA, 72 h; series mostly up to 28.7 µM
Procedure, shortened: as §1

[11] = tested on: CP192; assay: as above; details: P. falciparum in erythrocytes, SYBR Green DNA, 72 h; series mostly up to 28.7 µM
Procedure, shortened: as §1

[12] = qHTS for identification of novel therapeutic agents for treatment of microphthalmiaassociated transcription factor (MiT) renal cell carcinoma (RCC) (AID 1963991; calls by dose curve; further: potency means the concentration at half of the fitted maximal effect); details: CellTiter-Glo, 48 h; for z-score: stronger effect = lower value; for Potency: active = Z-AUC below -0.8 in all three lines
Procedure, shortened: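 Three TFE3-fusion RCC lines (UOK109, UOK124, UOK145), 500 cells/well in complete medium, were treated with MIPE 4.0 compounds for 48 hours at 37 C. Viability was by CellTiter-Glo luminescence, normalized to DMSO (100%) and empty wells (0%); curves fitted over 11 concentrations.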

[13] = tested on: CP191; assay: qHTS profiling for inhibitors of Plasmodium falciparum proliferation (AID 504749); further: nearly all actives have a fitted effect of over 60% in size; further: potency means the concentration at half of the fitted maximal effect;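 on activity, negative = inhibition: 0% = DMSO vehicle and full inhibition = artemisinin control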; details: P. falciparum in erythrocytes, SYBR Green DNA, 72 h; series mostly up to 28.7 µM
Procedure, shortened: as §1

[14] = measured here: PEO1 parental Z-AUC
[15] = at 12.8 µM (top of the series), parasite line A
[16] = at 12.8 µM (top of the series), parasite line B
[17] = TFE3-RCC UOK109 viability, measured here: UOK109 Z-AUC
[18] = TFE3-RCC viability, measured here: UOK124 Z-AUC
[19] = TFE3-RCC viability, measured here: UOK145 Z-AUC
[20] = at 28.7 µM (top of the series), parasite line A
[21] = at 28.7 µM (top of the series), parasite line B

Cc1oncc1C(=O)Nc1ccc(C(F)(F)F)cc1
0.454: Z-AUC [1, 14]
0.504: Z-AUC ([1]; measured here: PEO4 Z-AUC)
inactive: Z-AUC [1] 0.594 | activity, negative = inhibition [2, 15] -4.31% | activity, negative = inhibition [2, 16] 9.52% | Potency [3] | Potency [5] | Potency [6] | Potency [7] | Potency [8] | Potency [9] | Potency [10] | Potency [11]
active: Potency [4] 3.55 µM

Clc1cccc(Cl)c1NC1=NCCN1
0.654: z-score [12, 18]
0.351: z-score [12, 17]
inactive: activity, negative = inhibition [2, 20] -1.81% | activity, negative = inhibition [2, 21] 0.0653% | Potency [3] | Potency [5] | Potency [6] | Potency [7] | Potency [8] | Potency [9] | Potency [10] | Potency [13] | Potency [11]
-0.377: z-score [12, 19]

CC(C)NCC(O)COc1ccc(COCCOC(C)C)cc1 (stereo unspecified)
inactive: activity, negative = inhibition [2, 20] 1.04% | activity, negative = inhibition [2, 21] 5.04% | Potency [3] | Potency [4] | Potency [5] | Potency [6] | Potency [7] | Potency [8] | Potency [9] | Potency [10] | Potency [13] | Potency [11]

COc1ccc(-c2ccc3c(N4CCOC[C@H]4C)nc(N4CCOC[C@H]4C)nc3n2)cc1CO
-1.8: z-score [12, 17]
-2.87: z-score [12, 18]
-2.13: z-score [12, 19]
active: Potency ([12]; TFE3-RCC UOK109 viability) 93.5 nM

OC(CN1CCC(Cc2ccc(F)cc2)CC1)c1ccc(Cl)cc1 (stereo unspecified)
active: Potency ([2]; parasite line B) 891 nM | Potency [3] 5.01 µM | Potency [4] 0.316 µM | Potency [5] 1.41 µM | Potency [6] 1.26 µM | Potency [7] 1.41 µM | Potency [8] 1.58 µM
inactive: activity, negative = inhibition [2, 20] -26.6% | Potency [9] | Potency [13]

NNCCc1ccccc1
0.364: Z-AUC [1, 14]
inactive: Z-AUC [1] 0.52 | activity, negative = inhibition [2, 16] -6.84% | Potency [5] | Potency [7] | Potency [8] | Potency [9] | Potency [10] | Potency [13] | Potency [11]
0.249: Z-AUC ([1]; measured here: PEO4 Z-AUC)

O=c1n(CCCN2CCN(c3cccc(Cl)c3)CC2)nc2ccccn12
inactive: activity, negative = inhibition [2, 15] -5.98% | Potency [3] | Potency [4] | Potency [5] | Potency [6] | Potency [7] | Potency [9] | Potency [10] | Potency [13] | Potency [11]

CCCc1nn(C)c2c(=O)[nH]c(-c3cc(S(=O)(=O)N4CCN(C)CC4)ccc3OCC)nc12
0.991: Z-AUC ([1]; measured here: PEO4 Z-AUC)
active: Potency [4] 11.2 µM
1.2: Z-AUC [1, 14]
inactive: Z-AUC [1] 1.57 | activity, negative = inhibition [2, 20] 8.82% | activity, negative = inhibition [2, 21] 0.131% | Potency [3] | Potency [5] | Potency [6] | Potency [7] | Potency [8] | Potency [9] | Potency [10] | Potency [13] | Potency [11]

CCOc1ccc(Cc2cc([C@@H]3O[C@H](CO)[C@@H](O)[C@H](O)[C@@H]3O)ccc2Cl)cc1
0.362: z-score [12, 17]
0.747: z-score [12, 18]
0.623: z-score [12, 19]

N#Cc1ccc(C(c2ccc(C#N)cc2)n2cncn2)cc1
1.56: Z-AUC [1, 14]
inactive: Z-AUC [1] 1.61 | activity, negative = inhibition [2, 15] 0.0131% | activity, negative = inhibition [2, 16] 3.12% | Potency [3] | Potency [4] | Potency [5] | Potency [6] | Potency [7] | Potency [8] | Potency [9] | Potency [10] | Potency [13] | Potency [11]
1.79: Z-AUC ([1]; measured here: PEO4 Z-AUC)

C[C@]12CC[C@H](O)CC1=CC[C@@H]1[C@H]2CC[C@]2(C)C(c3cccnc3)=CC[C@H]12
0.87: z-score [12, 17]
0.924: z-score [12, 19]
0.84: z-score [12, 18]

Nc1nc2ccc(OC(F)(F)F)cc2s1
0.245: Z-AUC ([1]; measured here: PEO4 Z-AUC)
-0.387: Z-AUC [1, 14]
inactive: Z-AUC [1] -0.346 | Potency [3] | Potency [4] | Potency [5] | Potency [6] | Potency [8] | Potency [9] | Potency [10] | Potency [11]

Cc1c(CN2CCN(C(=O)C(C)C)CC2)sc2c(N3CCOCC3)nc(-c3cnc(N)nc3)nc12
-1.83: z-score [12, 17]
active: Potency ([12]; TFE3-RCC UOK109 viability) 118 nM
-2.67: z-score [12, 19]
-1.54: z-score [12, 18]

Cn1cnc([N+](=O)[O-])c1Sc1ncnc2nc[nH]c12
inactive: Z-AUC [1] -0.621 | Potency [3] | Potency [5] | Potency [6] | Potency [8] | Potency [11]
-1.27: Z-AUC [1, 14]
-1.41: Z-AUC ([1]; measured here: PEO4 Z-AUC)

O=C(C=Cc1ccc(/C=C/C(=O)Nc2ccc(C3=NCCN3)cc2)cc1)Nc1ccc(C2=NCCN2)cc1
0.309: z-score [12, 19]
0.767: z-score [12, 18]
0.251: z-score [12, 17]

COc1ccc2nc(S(=O)Cc3ncc(C)c(OC)c3C)[nH]c2c1 (stereo unspecified)
active: Potency [4] 10 µM
inactive: Z-AUC [1] 1.57 | activity, negative = inhibition [2, 20] -18.6% | activity, negative = inhibition [2, 21] -6.81% | Potency [3] | Potency [5] | Potency [6] | Potency [7] | Potency [8] | Potency [9] | Potency [10] | Potency [11]
0.925: Z-AUC [1, 14]
1.02: Z-AUC ([1]; measured here: PEO4 Z-AUC)
